# Assay results published in PubChem BioAssay (NCATS).
# Several values for one entry are separate records, joined by “and”; a condition that tells them apart may be missing. Identical values can stand only once. Inconclusive results are not listed. A call without a number means that no potency is given here. Activity calls are given as the source filed them. Calls come from the whole dose curve; as a rule, active = well fitted curve in the direction sought with a large enough effect; inconclusive = small, poorly fitted or top-dose-only effect, or another doubt; inactive = no such curve, though single readings can be large; an effect the other way counts as inactive or inconclusive.
# Molecular target: phosphoglycerate mutase (Leishmania major) (UniProt Q4Q090)
# Assay: qHTS Validation Assay to Find Inhibitors of Phosphoglycerate Mutase (AID 504548)
# Conditions: biochemical enzyme activity; series mostly up to 57.5 µM
# In short: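 Lm PGAM 1.25nM final; 100 mM TEA pH 7.6, 5 mM MgCl2, 0.01% Tween-20; 45 min RT; Kinase-GloPlus, 10 min; end-point luminescence. Enzyme-free wells as negative controls.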
# phosphoglycerate mutase (Leishmania major), sequence (Q4Q090 1-553): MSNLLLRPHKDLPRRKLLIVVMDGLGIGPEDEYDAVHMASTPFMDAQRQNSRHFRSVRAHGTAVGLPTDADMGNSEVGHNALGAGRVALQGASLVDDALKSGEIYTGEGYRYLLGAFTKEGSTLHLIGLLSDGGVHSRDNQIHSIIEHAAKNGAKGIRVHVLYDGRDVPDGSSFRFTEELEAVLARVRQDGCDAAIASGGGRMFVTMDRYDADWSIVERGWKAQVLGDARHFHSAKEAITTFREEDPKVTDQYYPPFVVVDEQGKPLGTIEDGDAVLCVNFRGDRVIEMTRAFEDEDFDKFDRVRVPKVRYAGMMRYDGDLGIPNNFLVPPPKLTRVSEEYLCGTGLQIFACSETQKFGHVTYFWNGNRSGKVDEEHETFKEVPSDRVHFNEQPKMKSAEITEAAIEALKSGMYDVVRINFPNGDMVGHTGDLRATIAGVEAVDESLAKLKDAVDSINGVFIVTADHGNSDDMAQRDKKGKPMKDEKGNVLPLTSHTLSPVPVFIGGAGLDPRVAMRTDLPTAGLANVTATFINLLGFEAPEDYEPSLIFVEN
row,SMILES,outcome
1,CC[C@@H](CO)NC(=O)[C@@H]1C=C2c3cccc4[nH]cc(c34)C[C@H]2N(C)C1,inactive
2,Cc1cccc(C)c1NC(=O)CN1CCCC1=O,inactive
3,CCCN1CCC[C@@H]2Cc3[nH]ncc3C[C@H]21,inactive
4,CC[C@@H](CO)NC(=O)[C@@H]1C=C2c3cccc4c3c(cn4C)C[C@H]2N(C)C1,inactive
5,COc1ccc(C(CN(C)C)C2(O)CCCCC2)cc1 (stereo unspecified),inactive

# System: not listed separately
# Assay: Inducers of the Endoplasmic Reticulum Stress Response (ERSR) in human glioma: Validation (AID 504836)
# Conditions: human glioma cells, ER stress response reporter; series mostly up to 38.3 µM
# In short: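 ERSR induction read as luciferase luminescence (Bright-Glo, 10 min at room temperature) in stably transfected human U87-MG glioma cells exposed to compounds for 16 h, using GRP78 as sensor.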
row,SMILES,outcome
1,CC(=O)Nc1nnc(S(N)(=O)=O)s1,inactive
2,O=c1c(O)c(-c2ccc(O)c(O)c2)oc2cc(O)cc(O)c12,inactive
3,CC[C@@H](CO)NC(=O)[C@@H]1C=C2c3cccc4[nH]cc(c34)C[C@H]2N(C)C1,inactive
4,CCOC(=O)N1CCC(=C2c3ccc(Cl)cc3CCc3cccnc32)CC1,inactive
5,CC(=O)O[C@]1(C(C)=O)CC[C@H]2[C@@H]3C=C(Cl)C4=CC(=O)[C@@H]5C[C@@H]5[C@]4(C)[C@H]3CC[C@@]21C,inactive
6,CCOC(=O)c1ncn2c1CN(C)C(=O)c1cc(F)ccc1-2,inactive
7,Cc1cccc(C)c1NC(=O)CN1CCCC1=O,inactive
8,COc1cc(Cc2cnc(N)nc2N)cc(OC)c1OC,inactive
9,CCN(CC)CCCC(C)Nc1ccnc2cc(Cl)ccc12 (stereo unspecified),inactive
10,CCCNCC(O)COc1ccccc1C(=O)CCc1ccccc1 (stereo unspecified),inactive
11,CC(=O)N[C@@H](CS)C(=O)O,inactive
12,Nc1nc(N)c2nc(-c3ccccc3)c(N)nc2n1,inactive
13,Cc1cn([C@H]2C[C@H](N=[N+]=[N-])[C@@H](CO)O2)c(=O)[nH]c1=O,inactive
14,CC(CN(C)C)CN1c2ccccc2CCc2ccccc21 (stereo unspecified),inactive
15,NC(=O)NO,inactive
16,CCCN1CCC[C@@H]2Cc3[nH]ncc3C[C@H]21,inactive
17,Cc1ccc(S(=O)(=O)NC(=O)NN2CCCCCC2)cc1,inactive

row,SMILES,outcome
1,CSc1ccc2c(c1)N(CCC1CCCCN1C)c1ccccc1S2 (stereo unspecified),inactive
2,CN1CCC(=C2c3ccccc3C=Cc3ccccc32)CC1,inactive
3,O=C(c1ccc(OCCN2CCCCC2)cc1)c1c(-c2ccc(O)cc2)sc2cc(O)ccc12,inactive
4,CN1CCN(CCCN2c3ccccc3Sc3ccc(C(F)(F)F)cc32)CC1,inactive
5,CN(C)c1nc(N(C)C)nc(N(C)C)n1,inactive
6,CNCCCC1c2ccccc2C=Cc2ccccc21,inactive
7,O=c1[nH]cc(F)c(=O)[nH]1,inactive
8,CC[C@@H](CO)NC(=O)[C@@H]1C=C2c3cccc4c3c(cn4C)C[C@H]2N(C)C1,inactive
9,CC1=NS(=O)(=O)c2cc(Cl)ccc2N1,inactive
10,CN1CCN(CCCN2c3ccccc3Sc3ccc(Cl)cc32)CC1,inactive
11,CNCCCN1c2ccccc2CCc2ccccc21,inactive
12,Cc1cn([C@H]2C=C[C@@H](CO)O2)c(=O)[nH]c1=O,inactive
13,CC(C)[N+](C)(CCOC(=O)C1c2ccccc2Oc2ccccc21)C(C)C,inactive
14,Cc1cc2c(C(C)C)c(O)c(O)c(C=O)c2c(O)c1-c1c(C)cc2c(C(C)C)c(O)c(O)c(C=O)c2c1O,inactive
15,COc1ccc([C@@H]2Sc3ccccc3N(CCN(C)C)C(=O)[C@@H]2OC(C)=O)cc1,inactive
16,COc1ccc(C(CN(C)C)C2(O)CCCCC2)cc1 (stereo unspecified),inactive
17,CCN(CC)CCNC(=O)c1cc(Cl)c(N)cc1OC,inactive

# Molecular target: Ubiquitin carboxyl-terminal hydrolase 1 (Homo sapiens) (UniProt O94782)
# Assay: Inhibitors of USP1/UAF1: Pilot qHTS (AID 504865); note: nearly all actives have a fitted effect of over 35% in size; note: potency is the fitted concentration of half-maximal effect
# Conditions: purified USP1/UAF1, Ub-rhodamine cleavage fluorescence; series mostly up to 114 µM
# In short: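 USP1/UAF1 complex at 1 nM preincubated 15 min at room temperature with compound, then Ub-Rho substrate added at 150 nM final. Fluorescence (480/540 nm) read kinetically in 50 mM HEPES pH 7.8, 0.5 mM EDTA, 1 mM TCEP, 0.1 mg/ml BSA, 0.01% Tween-20.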
# Ubiquitin carboxyl-terminal hydrolase 1 (Homo sapiens), sequence (O94782 whole entry, looked up): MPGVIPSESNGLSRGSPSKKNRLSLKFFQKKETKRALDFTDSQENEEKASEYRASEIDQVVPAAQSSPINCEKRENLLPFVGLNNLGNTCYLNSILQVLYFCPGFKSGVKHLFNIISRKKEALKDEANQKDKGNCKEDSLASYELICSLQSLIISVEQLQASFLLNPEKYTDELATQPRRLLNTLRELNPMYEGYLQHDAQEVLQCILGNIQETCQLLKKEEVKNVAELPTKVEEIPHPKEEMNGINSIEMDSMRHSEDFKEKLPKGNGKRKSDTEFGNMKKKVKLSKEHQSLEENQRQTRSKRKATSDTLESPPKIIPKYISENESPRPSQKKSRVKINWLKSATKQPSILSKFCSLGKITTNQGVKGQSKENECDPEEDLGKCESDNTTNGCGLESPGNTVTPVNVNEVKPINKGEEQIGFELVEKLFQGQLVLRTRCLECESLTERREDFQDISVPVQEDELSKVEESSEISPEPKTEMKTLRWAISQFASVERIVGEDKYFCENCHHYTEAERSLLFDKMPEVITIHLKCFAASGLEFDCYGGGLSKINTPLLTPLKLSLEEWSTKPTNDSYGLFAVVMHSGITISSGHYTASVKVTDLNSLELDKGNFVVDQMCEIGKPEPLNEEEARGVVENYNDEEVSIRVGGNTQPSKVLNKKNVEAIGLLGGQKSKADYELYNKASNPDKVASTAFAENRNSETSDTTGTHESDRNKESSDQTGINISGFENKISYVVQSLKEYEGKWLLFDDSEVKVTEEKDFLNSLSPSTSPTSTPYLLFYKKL
row,SMILES,Potency
1,CC[C@@H](CO)NC(=O)[C@@H]1C=C2c3cccc4[nH]cc(c34)C[C@H]2N(C)C1,inactive
2,Cc1cccc(C)c1NC(=O)CN1CCCC1=O,inactive
3,CCCN1CCC[C@@H]2Cc3[nH]ncc3C[C@H]21,inactive
4,CC[C@@H](CO)NC(=O)[C@@H]1C=C2c3cccc4c3c(cn4C)C[C@H]2N(C)C1,inactive
5,Cc1cc2c(C(C)C)c(O)c(O)c(C=O)c2c(O)c1-c1c(C)cc2c(C(C)C)c(O)c(O)c(C=O)c2c1O,22.4 µM (active) and 31.6 µM (active) and 10 µM (active)
6,COc1ccc(C(CN(C)C)C2(O)CCCCC2)cc1 (stereo unspecified),inactive

# System: not listed separately
# Assay: qHTS for Inhibitors of ATXN expression: Validation (AID 588378); note: nearly all actives have a fitted effect of over 75% in size; note: potency is the fitted concentration of half-maximal effect
# Conditions: cell-based ATXN2 expression reporter assay, luminescence; series mostly up to 57.1 µM
# In short: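 HEK293 cells carrying ATXN2-firefly luciferase reporter, treated with compound 24 h at 37 °C. Viability read first by CellTiter-Fluor (405/525 nm), then reporter expression by Bright-Glo luminescence; controls were a known ATXN2 expression inhibitor and a luciferase inhibitor.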
row,SMILES,Potency
1,CC[C@@H](CO)NC(=O)[C@@H]1C=C2c3cccc4[nH]cc(c34)C[C@H]2N(C)C1,inactive
2,Cc1cccc(C)c1NC(=O)CN1CCCC1=O,inactive
3,CCCN1CCC[C@@H]2Cc3[nH]ncc3C[C@H]21,inactive
4,CC[C@@H](CO)NC(=O)[C@@H]1C=C2c3cccc4c3c(cn4C)C[C@H]2N(C)C1,inactive
5,Cc1cc2c(C(C)C)c(O)c(O)c(C=O)c2c(O)c1-c1c(C)cc2c(C(C)C)c(O)c(O)c(C=O)c2c1O,7.08 µM (active)
6,COc1ccc(C(CN(C)C)C2(O)CCCCC2)cc1 (stereo unspecified),inactive
